HT1080 IDH1KD tx: toxicity to HT-1080 IDH1 knockdown cells (counter line); HT-1080 IDH1 knockdown viability, ATP luminescence, 48 h; Potency, µM (titrated, usually from 46.1 µM), for inactives: top-dose activity, negative = toxicity, most hits filed as cytotoxic; 360,000 tested, 2% active; AID 686971;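 further: potency means the concentration at half of the fitted maximal effect; 0% = DMSO wells and -100% = cell-free medium wells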
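% activity derives from luminescence (CellTiter-Glo), normalised to DMSO and no-cell wells. HT-1080-IDH1KD cells, 750/well, had 48 h compound exposure at 37 °C.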
TDP1 cell CPT: growth inhibition of DT40 Tdp1-/-;hTDP1 cells with camptothecin (screen for TDP1 inhibitors). Potency, µM (top dose mostly 46.2 µM), inactives show at the top dose activity change, negative = growth inhibition, actives largely listed as inhibitors. 420,000 tested, 12% active. chicken DT40 Tdp1-/-;hTDP1 cells + 20 nM CPT, ATP luminescence, 48 h. AID 686979; further: potency means the concentration at half of the fitted maximal effect; nearly all actives have a fitted effect of over 55% in size
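Cell growth measured by CellTiter-Glo luminescence after a minimum 48 h, 37 C compound exposure with 20 nM CPT in Tdp1-knockout DT40 cells stably expressing hTDP1, seeded 400/well; qHTS titration format.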
TDP1 cell noCPT: qHTS for Inhibitors of human tyrosyl-DNA phosphodiesterase 1 (TDP1): qHTS in cells in absence of CPT; DT40 Tdp1-/- hTDP1 cells, no CPT, ATP luminescence, 48 h; Potency, µM (highest dose often 46.2 µM), without a hit: top-dose activity change, negative = growth inhibition, most hits filed as inhibitors; 420,000 tested, 15% active; further: potency means the concentration at half of the fitted maximal effect; nearly all actives have a fitted effect of over 55% in size
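Growth of hTDP1-complemented DT40 Tdp1-knockout cells is measured by ATP luminescence after at least 48 hr compound exposure at 37 °C, with DMSO substituting for the 20 nM CPT used in the parallel screen.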
IL-1B inflam inh: inhibitors of inflammasome signaling (IL-1 beta secretion); THP-1 LPS/ATP IL-1B secretion, AlphaLISA, 16 h; stronger effect = lower value; activity change, % at 57.5 µM; 360,000 tested, 4.7% active; AID 743279; in the data active means activity change below about -50%; inconclusive means mostly about -30% to -49%
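THP-1 cells pretreated 1 hr with compounds (up to 57.5 uM final), then stimulated with LPS (250 ng/mL final) plus ATP (1.25 mM final); secreted IL-1B measured by AlphaLISA after 16 hr, decreased signal indicating inhibition.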
HT1080NT lethal: kills 2HG-producing HT-1080-NT fibrosarcoma cells; HT-1080-NT fibrosarcoma viability, CellTiter-Glo ATP luminescence, 48 h; Potency, µM (top dose mostly 46.1 µM), for the others: top-dose activity, negative = less viability, hits mostly cytotoxic; 360,000 tested, 1.6% active;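 further: NT is the 2HG producing partner of a matched IDH1 knockdown line; potency means the concentration at half of the fitted maximal effect; 0% = DMSO-treated cells and -100% = media-only wells without cells; nearly all actives have a fitted effect of over 55% in size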
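Compounds were tested in concentration-response format on HT-1080-NT cells for 48 hours at 37 degrees C. Cell viability came from CellTiter-Glo luminescence; curves were classified by r2, response magnitude and activity.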
The depositor's hits bear a star; i = inactive; ? = inconclusive; / = not tested or not shown; ! = not active in a repeat; [ ] = another dose, or the depositor's remark. Hits are enriched below; roughly 19% of the tested compounds scored in any of these assays. Unless noted, the call rests on the fitted dose curve; in most records, active means well fitted curve in the direction sought with a large enough effect; inconclusive means small, poorly fitted or top-dose-only effect, or another doubt; inactive means no such curve, though single readings can be large; an effect the other way counts as inactive or inconclusive. Unless noted, on the % scale 0 is the no-effect control and ±100 the full control effect.

SMILES | HT1080 IDH1KD tx | TDP1 cell CPT | TDP1 cell noCPT | IL-1B inflam inh | HT1080NT lethal
CN(CC=CCN(C)P(=S)(N1CC1)N1CC1)P(=S)(N1CC1)N1CC1 | -11% | 1.6µM* | 1.8µM* | 8 | -1%
O=S(=O)(c1ccc2c(c1)OCCO2)N1CCC(c2nc3ccc(Cl)cc3[nH]2)CC1 | 14µM* | 8.2µM* | 12µM* | -72* | 11µM*
CC1(C)CC(CCNCc2ccc3c(c2)OCO3)(Cc2ccccc2)CCO1 (centres undefined) | -11% | ? | 18µM* | -96* | -2%
Cc1[nH]c2ccc(OC(F)(F)F)cc2c1CCNCc1cccc([N+](=O)[O-])c1 | 13µM* | ? | 13µM* | -95* | 15µM*
COC(=NC1CCCCC1)C(O)c1c[nH]c2ccccc12 (centres undefined) | 4% | -4% | -12% | 37 | -8%
Cc1cccc(-n2c(O)c(C=Nc3ccc(Br)cn3)c(=O)[nH]c2=O)c1 | 5% | 10µM* | 16µM* | 11 | 13%
Cc1oc2ccc(OC(=O)N3CCOCC3)cc2c1C(=O)OC(C)C | -5% | ? | 26µM* | 1 | -2%
CN(C(=O)Cc1ccc(Cl)c(Cl)c1)[C@H](CN1CCCC1)c1ccccc1 | / | 15µM* | 12µM* | / | /
Cc1cc2c(s1)NC(=O)CN=C2c1cccs1 | 5% | -29% | ? | 13 | -2%
Nc1ccc(C2(c3ccc(N)cc3)CCCCC2)cc1 | -21% | 4% | 13% | 36 | -5%
C[C@]12CCC(=O)C=C1CC[C@@H]1C2CC[C@]2(C)C(=O)CCC12 (some centres undefined) | 8% | -10% | -16% | -16 | 5%
COc1ccc(CNC(=O)c2sc(=O)n(Cc3ccc(C)cc3)c2C)cc1OC | -1% | ? | 16µM* | -25 | 4%
COc1ccc(-n2c(-c3ccc(C)cc3)nc3ccccc3c2=O)cc1 | -1% | 15µM* | 15µM* | -19 | 0%
CCCCCn1c(SCCCC)nc2c1c(=O)[nH]c(=O)n2C | 4% | ? | ? | 81 | 2%
CC(=O)C1CCC2C3C(N4CC4)CC4=CC(=O)CCC4(C)C3CCC12C (centres undefined) | -2% | 3.7µM* | 4.6µM* | -2 | 5%
Cc1ccc(C)c(NP(=O)(Oc2ccccc2)Oc2ccccc2)c1 | ? | ? | 16µM* | ? | ?
COc1cc(CC2(CCc3ccncc3)C(=O)N(C)C(=O)N(C)C2=O)cc(OC)c1OC | 18% | 4% | 1% | 3 | 22%
CCN(CC)c1ccc(N=Cc2c(O)n(Cc3ccccc3)c(=O)[nH]c2=O)cc1 | -15% | 16µM* | 9.2µM* | 25 | -2%
COc1cc(OC)cc(C(=O)Nc2ccc(Br)cc2C(=O)c2ccccc2)c1 | -7% | -10% | -25% | 38 | -1%
Cc1ccccc1CN1C(=O)C(C)N=C(c2ccccc2)c2ccccc21 (centres undefined) | / | ? | 18µM* | / | /
COc1ccccc1N1CCN(CCc2ccccc2)CC1 | -18% | ? | -6% | -1 | -4%
O=C1CC(N2CC2)C(=O)N1c1ccccc1 (centres undefined) | 19% | -1% | -6% | 26 | 25%
C[C@@H]1C[C@@H](O)[C@@]2(O)[C@]13CC(=O)OC[C@]2(C)[C@@](C)(O)C(=O)C3 | / | -22%[9.04 µM] | -20%[9.04 µM] | / | /
COc1ccc2c3c1OC1C(O)C=CC4C(C2)[N+](C)(C)CCC341 (centres undefined) | -7% | 0% | -16% | 8 | 0%
C[C@H](CO)N1C[C@H](C)[C@H](CN(C)C(=O)Oc2cccc3ccccc23)OCc2cnnn2CCCC1=O | 0% | -5% | -19% | 23 | 0%
SMILES | HT1080 IDH1KD tx | TDP1 cell CPT | TDP1 cell noCPT | IL-1B inflam inh | HT1080NT lethal
c1ccc(CN2CCNCC2)cc1 | / | 11%[166 µM] | -8%[166 µM] | / | /
CN(CCc1ccccc1)Cc1c[nH]c2ccccc12 | -10% | 0.82µM* | 1.5µM* | -67* | -20%
O=C(Nc1ccc(Cl)cc1)Nc1ccc(Cl)c(C(F)(F)F)c1 | / | 4.7µM* | 3.3µM* | / | /
Cc1nc2cc(C(F)(F)F)ccc2n1C1CCN(Cc2nnnn2CCc2ccccc2)CC1 | ? | 18µM* | 13µM* | ? | 18µM*
Cc1ccccc1-c1ccc2n1Cc1cnnn1-c1ccccc1-2 | 4% | ? | ? | -8 | 1%
Oc1cc(Cl)ccc1Oc1ccc(Cl)cc1Cl | -28% | 7.7µM* | 23µM* | -70* | ?

Assay outcomes: PubChem BioAssay, National Center for Advancing Translational Sciences (NCATS)
